These results are taken from PubChem BioAssay (NCATS).

Results filed as inconclusive are left out. Calls of active or inactive are those of the source. Unless noted, calls follow the shape of the dose curve; as a rule, active = well fitted inhibition curve with a large enough effect; inconclusive = small, poorly fitted or top-dose-only effect; inactive = no such curve, though single readings can be large or run the other way.

Assay [1] is described as follows: qHTS profiling of the MIPE4 collection as inhibitors of Plasmodium falciparum (DD2) proliferation (Rep 2) (AID 743346; call rule not given here). Particulars: P. falciparum Dd2 in erythrocytes, SYBR Green DNA, 72 h; at 28.5 µM unless noted. In a few lines: (§1)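 Erythrocytes infected with P. falciparum (0.3% parasitemia, 2.5% hematocrit) incubated with compounds 72 h at 37 C, 5% CO2. Lysis with saponin/Triton buffer containing SYBR Green I, overnight at room temperature in the dark; DNA fluorescence (485/535 nm) normalised to 0.29 uM artemisinin and DMSO.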
(qHTS replaces the single test concentration by a dilution series.)

A short description of assay [2]: qHTS profiling of the MIPE4 collection as inhibitors of Plasmodium falciparum (HB3) proliferation (AID 743347; call rule not given here;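 also: plate controls were DMSO vehicle wells for no effect and artemisinin wells for full effect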). Conditions: P. falciparum HB3 in erythrocytes, SYBR Green DNA, 72 h; at 28.5 µM unless noted. An outline of the steps:
as §1

Assay [3] is described as follows: High-throughput drug toxicity screening in the BPDCN cell line Gen2.2 (AID 1224824; call rule not given here;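 also: cells exposed to compounds for 48 h before reading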). Particulars: Gen2.2 BPDCN cells; at 45.8 µM (top of the series) unless noted. In a few lines: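 Readout is ATP luminescence from Gen2.2 cells after two days of drug exposure in serum-containing medium at 37 °C. Values express percent activity, with vehicle defining full signal and 9.2 uM bortezomib defining zero.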

Assay [4] can be described thus: High-throughput drug toxicity screening in the BPDCN cell line Cal-1 (AID 1224825; call rule not given here). Particulars: Cal-1 BPDCN cell viability, qHTS; at 45.8 µM (top of the series) unless noted. An outline of the steps: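 Exponentially growing Cal-1 cells, 500 per well in phenol red-free RPMI with 10% FBS, were exposed to compounds for 48 h at 37 °C, 5% CO2. Viability was read by CellTiter-Glo luminescence and normalised to DMSO (100%) and 9.2 uM bortezomib (0%).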

Assay [5] in a line: qHTS assay for measurement of the activity of small molecule inhibitors on Zika virus induced Caspase-3 activity in human iPSC derived neural progenitor cells (hNPCs) (AID 1224857). Also: % of control where 0% means no effect; nearly all actives have a fitted effect of over 65% in size. An outline of the steps: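 Cells were plated at 350 per well and grown 16 to 20 hours. Compound pretreatment lasted one hour, after which ZIKV (2 FFU/cell) was added for 6 hours. Percent inhibition was normalized between uninfected and infected controls.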

A short description of assay [6]: qHTS assay for measurement of the activity of small molecule inhibitors on Zika virus induced Caspase-3 activity in human astrocytoma cells (AID 1224859).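 Also: plate controls were ZIKV-infected untreated cells for no effect and uninfected cells for full effect.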 An outline of the steps: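 Percent inhibition of virus-induced caspase-3/7 signal is calculated against uninfected and ZIKV-infected control cells. Cells are SNB-19, infected at 2 FFU/cell for 6 h after 1 h compound exposure.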

The nature of assay [7]: qHTS Screen of the MIPE 4.0 Collection Against Ewings Sarcoma (RDES) (AID 1259252). Also: nearly all actives have a fitted effect of over 35% in size. Also: potency is read from the fitted curve at half-maximal effect. In a few lines: (§2)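 Here, cells in 5% FBS RPMI were exposed for two days (48 h) to compound dilutions added four hours after plating. ATP-based CellTiter-Glo luminescence measured viability, normalized to vehicle and no-cell blanks.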
Assay [8] can be described thus: qHTS Screen of the MIPE 4.0 Collection Against Ewings Sarcoma (TC71) (AID 1259253). Also: nearly all actives have a fitted effect of over 40% in size. Also: potency is read from the fitted curve at half-maximal effect. An outline of the steps: as §2
Assay [9] in a line: qHTS Screen of the MIPE 4.0 Collection Against Ewings Sarcoma (EW8) (AID 1259255). Also: nearly all actives have a fitted effect of over 35% in size. Also: potency is read from the fitted curve at half-maximal effect.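 As to viability: 100% = DMSO-treated cells and 0% = medium-only wells without cells.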 In a few lines:
as §2

Assay [10] is described as follows: qHTS Screen of the MIPE 4.0 Collection Against Ewings Sarcoma (TC32) (AID 1259256). Also: nearly all actives have a fitted effect of over 45% in size. Also: potency is read from the fitted curve at half-maximal effect. An outline of the steps:
as §2

Turning to `N#CC(=C(N)Sc1ccc(N)cc1)c1ccccc1C(F)(F)F`, the parasite growth, % of control (lower = inhibition) in [1] was 33.9%. The growth, % of control in assay [2] turned out to be 7.78%. Besides, the cell viability, % of control (lower = more cytotoxic) in assay [3] was found to be 7.44%. Also, in assay [4], the viability (% of control) was 57.2%. Further, the Potency result in [5] and in [6] was “inactive” each time. Further, the Potency in assay [7] was 5.9 µM (active); in [8] it was 10.5 µM (active); in assay [9], 3.32 µM (active).

In the case of `CCC[C@H]1C[C@H](C(=O)N[C@@H]([C@@H]2O[C@@H](SC)[C@@H](O)[C@@H](O)[C@@H]2O)[C@H](C)Cl)N(C)C1`, the parasite growth, % of control (lower = inhibition) in assay [1] amounted to 24.6%. Further, the growth, % of control in [2] is 25.3%. The cell viability, % of control (lower = more cytotoxic) in assay [3] stood at 155%. Moreover, in [4], the viability (% of control) was 128%. Further, the Potency entry in assay [5], in [6], in assay [7], in assay [8], in assay [9] and in [10] was “inactive” each time.

In the case of `COc1cc(C=CC(=O)CC(=O)C=Cc2ccc(O)c(OC)c2)ccc1O`, the parasite growth, % of control (lower = inhibition) in assay [1] was 16.5% [at 57.5 µM]. This molecule yielded a growth, % of control in assay [2] of 2.99% [at 57.5 µM]. The cell viability, % of control (lower = more cytotoxic) in assay [3] was found to be 5.74% [at 92.2 µM]. Moreover, the viability (% of control) in assay [4] stood at 5.08% [at 92.2 µM]. The Potency entry in [5] and in [6] was “inactive” throughout. Besides, the Potency in assay [7] was 7.62 µM (active); in assay [9] it was 6.05 µM (active); in assay [10], 12.1 µM (active).

With `C=CC1=C(C(=O)O)N2C(=O)[C@@H](NC(=O)C(=NO)c3csc(N)n3)[C@H]2SC1`, in assay [1], the parasite growth, % of control (lower = inhibition) was 103%. In assay [2], this molecule returned a growth, % of control of 68.4%. Also, in assay [3], the cell viability, % of control (lower = more cytotoxic) turned out to be 116%. Moreover, in [4], the viability (% of control) came to 105%. Besides, the Potency entry in assay [5], in assay [6], in assay [7], in assay [8] and in assay [9] was “inactive” each time.

Turning to `NC(=O)N1CCC(CC(=O)N2CCC([C@H]3c4ncc(Br)cc4CCc4cc(Cl)cc(Br)c43)CC2)CC1`, the parasite growth, % of control (lower = inhibition) in assay [1] stood at 13.1%. In addition, the growth, % of control in [2] was found to be 9.54%. Besides, the cell viability, % of control (lower = more cytotoxic) in [3] was 82.6%. Moreover, in assay [4], the viability (% of control) came to 6.4%. Besides, the Potency result in assay [5] and in [6] was “inactive” each time. Further, the Potency in assay [7] is 20.9 µM (active); in [8] it was 16.6 µM (active); in assay [9] it was 16.6 µM (active); in [10], 0.372 µM (active).

With `C[C@H](NCc1ccc2c(c1)nc(NC(=O)c1ccc(-c3cn[nH]c3)s1)n2CCc1ccccc1)C(C)(C)C`, in assay [1], the parasite growth, % of control (lower = inhibition) came out at 13.1%. Further, the growth, % of control in [2] was 10.1%. For the same molecule, the cell viability, % of control (lower = more cytotoxic) in assay [3] came to 9.44%. The viability (% of control) in assay [4] is 2.31%. The Potency result in assay [5] and in assay [6] was “inactive” each time. Also, the Potency in assay [7] was 2.35 µM (active); in assay [8] it was 1.48 µM (active); in assay [9], 2.09 µM (active).

For the molecule `CC(C)(C)c1nc2c3cc[nH]c(=O)c3c3cc(F)ccc3c2[nH]1`, the parasite growth, % of control (lower = inhibition) in assay [1] is 62%. This molecule also registered a growth, % of control in assay [2] of 58.6%. Also, the cell viability, % of control (lower = more cytotoxic) in [3] came out at 20.2%. For the same molecule, the viability (% of control) in assay [4] came to 26.4%. Moreover, the Potency result in [5] and in [6] was “inactive” throughout. Also, the Potency in assay [7] is 4.18 µM (active); in [9], 4.69 µM (active); in [10], 4.18 µM (active).

In the case of `CC(C)N(CC[C@H](c1ccccc1)c1cc(CO)ccc1O)C(C)C`, the parasite growth, % of control (lower = inhibition) in assay [1] amounted to 26.5%. In [2], the growth, % of control is 103%. In addition, in [3], the cell viability, % of control (lower = more cytotoxic) turned out to be 145%. Further, in assay [4], the viability (% of control) amounted to 101%. In addition, the Potency entry in assay [5], in assay [6], in [7], in assay [8] and in assay [9] was “inactive” throughout.

For `Cc1coc2c1C(=O)C(=O)c1c-2ccc2c(C)cccc12`, in assay [1], the parasite growth, % of control (lower = inhibition) is 15.4%. In addition, the growth, % of control in assay [2] amounted to 3.19%. The cell viability, % of control (lower = more cytotoxic) in assay [3] turned out to be 45.1%. Besides, the viability (% of control) in [4] stood at 93.8%. The Potency result in [5], in assay [6], in assay [7] and in assay [9] was “inactive” throughout. Moreover, in assay [8], the Potency is 11.8 µM (active).
